Inconclusive results are not listed. A call without a number means that no potency is given here. The source made the active and inactive calls. The call rests on the fitted dose curve; in most records, active means well fitted cell-killing curve with a large enough effect; inconclusive means small, poorly fitted or top-dose-only effect; inactive means no such curve, though single readings can be large or run the other way.

The record followed here is PubChem BioAssay (NCATS).
Potency means the concentration at half of the fitted maximal effect.

A short description of the assay: qHTS of pediatric cancer cell lines to identify multiple opportunities for drug repurposing: Primary screen for OHS-50 cells (AID 1347103). Further: nearly all actives have a fitted effect of over 40% in size. Particulars: OHS-50 osteosarcoma viability, CellTiter-Glo luminescence, 48 h; series mostly up to 57.3 µM. The text has this:
Drug repurposing or repositioning has been offered as a strategy for drug development in oncology programs. This approach has special potential for childhood cancers and other rare or orphan diseases, where the expected return on new drug development has been a disincentive to pharmaceuticals.
In this project we exploit the poly-pharmacology of drugs to discover new indications via phenotypic screening of a panel of 19 well-characterized cell lines derived from solid tumors seen in children and adolescents. The goal is to identify approved drugs with previously unrecognized anticancer properties that has the potential to reveal new mechanisms and biological processes involved in carcinogenesis or drug resistance. We employed a titration-based paradigm (quantitative high-throughput screening or qHTS), where all compounds were tested at multiple concentrations for their effect on cell viability. Concentration-response curves (CRCs) were derived directly from the primary screen, and both potency and efficacy values were used to identify compounds with robust bioactivity profiles. We screened the NIH Chemical Genomics Center (NCGC) Pharmaceutical Collection (NPC) and Mechanism Interrogation Plate (MIPE) small molecule collections of approved and investigational compounds against these cell lines; and measured metabolically active cells after 48 hours of compound treatment as a proxy for cell viability.
Assay Submitter: Nathalia J. Martinez, National Center for Advancing Translational Sciences, National Institutes of Health, Rockville, MD, USA; email: natalia.martinez@nih.gov
[1] Shen, M et al. Quantitative high-throughput phenotypic screening of pediatric cancer cell lines identifies multiple opportunities for drug repurposing. Oncotarget 2017 Dec 19;9(4):4758-4772. PMID 29435139.
The cells were obtained from University of North Carolina (UNC), Pediatric Preclinical Testing Program (PPT), and Coriell Institute (CI).
qHTS cell viability assay:
Cells were assayed in growth media at a density of 500-1,000 cells/well. Five microliters of cells were dispensed into 1,536-well, white, solid-bottom, TC-treated plates (Greiner Bio One) using a multidrop dispenser and incubated at 37 degrees C, 5% CO2, under a humidified atmosphere for 5 hours. Twenty-three nanoliters of compounds and controls (neutral control DMSO or positive control bortezomib at final concentration of 2.3 µM) were subsequently transferred by Kalypsys pintool. For primary screens, the MIPE collection was tested at 11-point dilutions (final concentrations range from 0.78 nM to 46 µM) and the NPC collection at 8-point dilutions (final concentrations range from 0.59 nM to 46 µM). Compounds tested in follow-up screens were assayed at 11-point dilutions. Cells were incubated for 48 hours, followed by addition of 3 µL of CellTiter-Glo (Promega). After a 15 min incubation at room temperature, samples were analyzed for luminescence intensity using a ViewLux High-throughput CCD imager equipped with clear filters.
Background: In qHTS, concentration-response curves come from the screen itself.
For `O=C1C(CCS(=O)c2ccccc2)C(=O)N(c2ccccc2)N1c1ccccc1` (stereo not given), the Potency result is “inactive”. Take `C[C@H]1O[C@@H](O[C@H]2CC[C@@]3(C)[C@H](CC[C@@H]4[C@@H]3C[C@@H](O)[C@]3(C)[C@@H](C5=CC(=O)OC5)CC[C@]43O)C2)C[C@H](O)[C@@H]1O[C@H]1C[C@H](O)[C@H](O[C@H]2C[C@H](O)[C@H](O[C@@H]3O[C@H](CO)[C@@H](O)[C@H](O)[C@H]3O)[C@@H](C)O2)[C@@H](C)O1`: the Potency is 0.219 µM (active). On to `Cc1cn([C@H]2C[C@H](F)[C@@H](CO)O2)c(=O)[nH]c1=O`, for which the Potency result is “inactive”. The result for `c1ccc(CC2=NCCN2)cc1` reads “inactive”; that for `Cn1c(=O)c2[nH]c(Br)nc2n(C)c1=O`, “inactive”. On to `CC[N+](C)(CC)CCOC(=O)C(O)(c1ccccc1)C1CCCCC1` (stereo not given), for which the Potency result is “inactive”. Turning to `C=CCN1CCc2nc(N)sc2CC1`, the Potency entry is “inactive”.

`O=C(Nc1ncc([N+](=O)[O-])s1)c1cccs1`: the Potency was 30.9 µM (active). The result for `Cc1ncc(CO)c(C=O)c1O` reads “inactive”; that for `Cc1nc(-c2ccc(Cl)cc2)oc1COC(C)(C)C(=O)O`, “inactive”; that for `O=C(O)Cc1csc(-c2ccc(Cl)cc2)n1`, “inactive”. On to `CC(=O)NC(=O)c1ccccc1O`, for which the Potency result was “inactive”. On to `CO[C@H]1C=CO[C@@]2(C)Oc3c(C)c(O)c4c(O)c(c(/C=N/N5CCN(C)CC5)c(O)c4c3C2=O)NC(=O)/C(C)=C\C=C[C@H](C)[C@H](O)[C@@H](C)[C@@H](O)[C@@H](C)[C@H](OC(C)=O)[C@@H]1C`, for which the Potency entry is “inactive”. For the molecule `CC(=O)O[C@H]1C[C@@H]2CC[C@@H]3[C@H](CC[C@@]4(C)[C@H]3C[C@H]([N+]3(C)CCCCC3)[C@@H]4OC(C)=O)[C@@]2(C)C[C@@H]1N1CCCCC1`, the Potency result is “inactive”. The same measure for `CN(C)CCN1C(=O)c2ccccc2N(C)c2ccccc21`: “inactive”. For the molecule `C[N+]12CCC(CC1)C(OC(=O)C(O)(c1ccccc1)c1ccccc1)C2` (stereo not given), the Potency entry is “inactive”.

For `C/C=C/c1ccc(O)c(OC)c1`, the Potency result was “inactive”. The same measure for `CN(C)CCC[C@@]1(c2ccc(F)cc2)OCc2cc(C#N)ccc21`: “inactive”. Consider `CC(C)Cn1cnc2c1c(=O)n(C)c(=O)n2C`, for which the Potency result was “inactive”.

`CC(C)n1c(/C=C/[C@@H](O)C[C@@H](O)CC(=O)O)c(-c2ccc(F)cc2)c2ccccc21`: the Potency is 6.92 µM (active).

`CCOC(=O)[C@H](CCc1ccccc1)N[C@@H](C)C(=O)N1[C@H](C(=O)O)C[C@@H]2CCC[C@@H]21`: the Potency result was “inactive”. The same measure for `CCN(CC)CCNC(=O)COc1ccc(OC)cc1`: “inactive”; for `CC1(C)OC[C@@H]2O[C@@]3(C(=O)O)OC(C)(C)O[C@H]3[C@@H]2O1`: “inactive”; for `COP(=O)(OC)OC(c1ccc(Cl)cc1)P(=O)(OC)OC` (stereo not given): “inactive”.

Consider `C[C@@H](O)[C@H]1C(=O)N2C(C(=O)O)=C([C@H]3CCCO3)S[C@H]12`, for which the Potency result was “inactive”. As to `CC(=O)OCC1=C(C(=O)O)N2C(=O)[C@@H](NC(=O)CSc3ccncc3)[C@H]2SC1`, the Potency result is “inactive”. Turning to `O=C(O)CCc1nc2ccccc2[nH]1`, the Potency result was “inactive”. The result for `CCCCCCCC/C=C\CCCCCCCCN` reads “inactive”; that for `Cl/C(=C\n1cncn1)c1ccc(Cl)cc1Cl`, “inactive”. With `CCCCCCCCCCCCCC(=O)OC(C)C`, the Potency entry is “inactive”. For the molecule `Nc1ccc(C(=O)NCC(=O)O)cc1`, the Potency entry was “inactive”. Turning to `Cc1cccc(C)c1NC(=O)c1ccccc1C(=O)O`, the Potency result is “inactive”.

In the case of `CC(C)(C)NCC(O)COc1cccc2c1C[C@H](O)[C@H](O)C2` (stereo not given in full), the Potency result was “inactive”. In the case of `CCCCCN=C(N)N/N=C/c1c[nH]c2ccc(OC)cc12`, the Potency is 11 µM (active). In the case of `C#C[C@]1(O)CC[C@H]2[C@@H]3[C@H](C)CC4=C(CCC(=O)C4)[C@H]3CC[C@@]21C`, the Potency entry was “inactive”. For the molecule `COc1cc(C(=S)N2CCOCC2)ccc1O`, the Potency entry is “inactive”. Turning to `Nc1nc(-c2ccccc2)c(Br)c(=O)[nH]1`, the Potency result is “inactive”.

Regarding `Oc1ccccc1C=NCc1ccccc1`, the Potency entry is “inactive”. In the case of `Oc1c(Cl)cc(Cl)c(Cl)c1Cc1c(O)c(Cl)cc(Cl)c1Cl`, the Potency was 6.17 µM (active). In the case of `CC(CNC1CCCCC1)OC(=O)c1ccccc1` (stereo not given), the Potency entry is “inactive”.
